Algae TAG accum: inducers of TAG accumulation in Chlamydomonas, primary screen, qHTS, Chlamydomonas reinhardtii. Nile Red fluorescence, 72 h. calls only at 10 µM (by protocol). actives 0.84% (n = 44,000); call rule not given here;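 note: hits raise Nile Red signal meaning more stored TAG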
Calls only. The entries come from a sample that favours hits as a whole.

`CCOc1cc(CN2CCN(c3ccc(F)cc3)CC2)ccc1OC` gave Algae TAG accum inactive.
`c1coc(CN2CCN(Cc3ccncc3)CC2)c1` gave Algae TAG accum inactive.
For COc1ccc(O)c(C(=O)CC(=O)c2ccccc2C)c1 the results were Algae TAG accum inactive.
`O=S(=O)(c1ccc(Cl)c(Cl)c1Cl)N1CCN(c2ccc(F)cc2)CC1` gave Algae TAG accum active.
`Cc1ccc(OCCCCN2CCCC2)c(Br)c1` gave Algae TAG accum active.
For CC(=O)N(C1=C(N(C)C)C(=O)c2ccccc2C1=O)c1cccc(Cl)c1 the results were Algae TAG accum inactive.
CN(CCc1ccccc1)C1CCN(Cc2ccccc2)CC1 was read as Algae TAG accum active.
O=C1CN(S(=O)(=O)c2ccccc2)CC(=O)N1 was read as Algae TAG accum inactive.
Screening CCOc1ccc(CN2CCN(c3ccc([N+](=O)[O-])cc3)CC2)cc1 returned Algae TAG accum active.
Screening Cc1cc(-c2ccc(NC(=O)c3ccco3)c(C)c2)ccc1NC(=O)c1ccco1 returned Algae TAG accum inactive.
CC(C)(C)OC(=O)N1CC(O)CC1C(=O)NC1CCCCC1 (configuration not stated) was read as Algae TAG accum inactive.
Screening CN1CCC(N(C)Cc2cc(Cl)ccc2O)CC1 returned Algae TAG accum active.
`Cc1cc(C)nc(Nc2nc(C)c3cccc(C)c3n2)n1` gave Algae TAG accum inactive.
For N#Cc1c(-n2ncnc2-c2cccnc2)sc2c1CCCCC2 the results were Algae TAG accum active.
Screening O=[N+]([O-])c1ccc(-c2nnc(-c3ccccc3Cl)o2)cc1 returned Algae TAG accum inactive.
`CC(=O)N(C1=C(N(C)C)C(=O)c2ccccc2C1=O)c1ccc(F)c(F)c1` gave Algae TAG accum inactive.
`Fc1ccc(CN2CCSCC2)cc1F` gave Algae TAG accum inactive.
`C1=CCC(CN2CCN(Cc3ccco3)CC2)CC1` (configuration not stated) gave Algae TAG accum inactive.
For Cc1ccccc1OCCCCN1CCCCC1 the results were Algae TAG accum inactive.
For O=C(Nc1ccc(F)cc1)c1ccccc1Cl the results were Algae TAG accum inactive.
`NC(=O)c1cc(-c2ccccc2)sc1N` gave Algae TAG accum inactive.
Screening O=[N+]([O-])c1ccc(CN2CCN(Cc3cc(Br)ccc3O)CC2)cc1 returned Algae TAG accum active.
COCCCNC(=O)c1ccc(Cl)cc1Cl was read as Algae TAG accum inactive.
C/C(=C\c1ccccc1)CN1CCOCC1 was read as Algae TAG accum inactive.
For NS(=O)(=O)c1ccc(CNC(=O)c2cc(-c3ccc4c(c3)OCO4)nc3ccccc23)cc1 the results were Algae TAG accum inactive.
For O=C(Nc1ccc2c(c1)OCO2)c1ccc2c(c1)OCO2 the results were Algae TAG accum inactive.
`CCN1CCN(C2CCC(C)CC2)CC1` (configuration not stated) gave Algae TAG accum active.
`Cc1ccc(S(=O)(=O)c2cc3c(=O)n4cc(C)ccc4nc3n(Cc3ccccc3)c2=N)cc1` gave Algae TAG accum inactive.
Screening COCCNC(=O)c1ccc(OC)cc1 returned Algae TAG accum inactive.
`CN1CCN(CCCOc2cc(Cl)ccc2Cl)CC1` gave Algae TAG accum active.
For O=C(O)C1CCN(C(=O)c2ccc(F)cc2)CC1 the results were Algae TAG accum active.
Screening Ic1ccc(OCCCn2ccnc2)cc1 returned Algae TAG accum inactive.
For Cc1ccc(OCC(=O)Nc2cccc([N+](=O)[O-])c2C)c(Br)c1 the results were Algae TAG accum inactive.
CCOC(=O)N1CCN(C(=O)CN(c2ccc(CC)cc2)S(C)(=O)=O)CC1 was read as Algae TAG accum inactive.
NC(=O)CCC(=O)NC12CC3CC(CC(C3)C1)C2 was read as Algae TAG accum inactive.
`COc1ccc(CN2CCCCCC2)cc1OC` gave Algae TAG accum inactive.
Screening O=C(Nc1cccc([N+](=O)[O-])c1)C12CC3CC(CC(C3)C1)C2 returned Algae TAG accum inactive.
Screening C=CCc1cc(C)ccc1OCCCCN1CCCC1 returned Algae TAG accum inactive.
NNC(=O)c1ccccc1-n1cccc1 was read as Algae TAG accum inactive.
Screening O=C(NCc1cccnc1)C1CCN(Cc2ccc(F)cc2)CC1 returned Algae TAG accum inactive.
For Cc1cc(NCc2ccccc2)nc(-c2ccccc2O)n1 the results were Algae TAG accum inactive.
For CCN1CCC(N2CCN(C=O)CC2)CC1 the results were Algae TAG accum inactive.
`COc1ccc(OC)c(NC(=O)CSc2nnc(-c3ccc(Cl)cc3Cl)n2N)c1` gave Algae TAG accum inactive.
`COc1ccc(N2CCN(C(=O)COc3ccc(Cl)cc3)CC2)cc1` gave Algae TAG accum inactive.
Screening Cc1ccc(OCCCN2CCCC2)c(Br)c1 returned Algae TAG accum inactive.
COc1cc2c(cc1OC)CN(Cc1ccc([N+](=O)[O-])cc1)CC2 was read as Algae TAG accum inactive.
Screening C/C=C(\C)CN1CCN(c2cc(C)ccc2C)CC1 returned Algae TAG accum inactive.
`O=C(CSCc1ccc(Cl)cc1Cl)Nc1ccc(NC(=O)c2ccco2)cc1` gave Algae TAG accum inactive.
For C1=CC2CC1CC2CN1CCN(Cc2ccco2)CC1 (configuration not stated) the results were Algae TAG accum active.
Cc1ccc(OCCCCN2CCOCC2)c(C)c1 was read as Algae TAG accum inactive.
Screening O=S(=O)(c1ccc(F)cc1)N1CCCN(S(=O)(=O)c2ccc(F)cc2)CC1 returned Algae TAG accum inactive.
For c1ccc(N2CCN(Cc3ccco3)CC2)cc1 the results were Algae TAG accum inactive.
For O=C1C2C(c3ccccc3)C=CC(c3ccccc3)C2C(=O)N1CCO (configuration not stated) the results were Algae TAG accum inactive.
For COc1ccc(C(=O)CC(=O)c2ccc(C)cc2O)cc1 the results were Algae TAG accum inactive.
C=CCn1c(SCC(=O)O)nnc1-c1ccc(OC)cc1 was read as Algae TAG accum inactive.
For O=c1[nH]c(/C=C/c2ccc(Br)cc2)nc(O)c1[N+](=O)[O-] the results were Algae TAG accum inactive.
`O=C(CN1CCOCC1)NC12CC3CC(CC(C3)C1)C2` gave Algae TAG accum inactive.
Screening COc1cccc(OC)c1OCCCOc1ccc([N+](=O)[O-])cc1Cl returned Algae TAG accum inactive.
For Cc1ccc(NC(=O)c2ccccc2[N+](=O)[O-])cc1F the results were Algae TAG accum inactive.
`Cc1ccccc1CNC(=O)c1ccc(CN(c2ccccc2)S(C)(=O)=O)cc1` gave Algae TAG accum inactive.
For O=C(CC1(O)C(=O)Nc2ccc(Cl)cc21)c1cccc([N+](=O)[O-])c1 (configuration not stated) the results were Algae TAG accum inactive.
Screening Clc1ccc(CN2CCCCCC2)cc1 returned Algae TAG accum active.
Screening O=[N+]([O-])c1ccc(N2CCN(Cc3ccncc3)CC2)cc1 returned Algae TAG accum inactive.
For O=C(O)c1ccc(CN2CCN(c3ccc([N+](=O)[O-])cc3)CC2)cc1 the results were Algae TAG accum inactive.
`Cc1cc(Br)ccc1OCCCCN1CCCC1` gave Algae TAG accum active.
Screening Cc1cccc(C(=O)NCC(C)CN(C)C)c1 (configuration not stated) returned Algae TAG accum inactive.
Screening O=[N+]([O-])c1ccccc1CN1CCN(CC2CC3C=CC2C3)CC1 (configuration not stated) returned Algae TAG accum active.
Screening O=C(C1CCN(Cc2ccccc2O)CC1)N(CCO)Cc1ccccc1 returned Algae TAG accum inactive.
`C=CCc1cc(C)ccc1OCCOCCN1CCOCC1` gave Algae TAG accum inactive.
Screening CC(C)(C)c1csc(NC(=O)c2ccc(N3CCOCC3)c([N+](=O)[O-])c2)n1 returned Algae TAG accum active.
`CCn1nnnc1-c1ccc(OC)c(S(=O)(=O)NCCc2ccccc2)c1` gave Algae TAG accum inactive.
Screening CC(CNC(=O)c1ccc(C(C)(C)C)cc1)CN(C)C (configuration not stated) returned Algae TAG accum active.
`Cc1ccc(Cl)cc1NC(=O)C1CC=CCC1C(=O)O` (configuration not stated) gave Algae TAG accum inactive.
`Cc1cc(Br)ccc1OCCCCN1CCOCC1` gave Algae TAG accum inactive.
